Experimental findings from PubChem BioAssay (NCATS) are described below.

SMILES strings stand for the structures. Records with an inconclusive call do not appear. Entries that show only a call come without a potency. Calls of active or inactive are those of the source. Calls come from the whole dose curve; as a rule, active = well fitted cell-killing curve with a large enough effect; inconclusive = small, poorly fitted or top-dose-only effect, or effect the other way; inactive = no such curve, though single readings can be large or run the other way. Bridge positions count the residues as written; N and C are the ends. Square brackets hold non-standard residues; d marks the D form. Peptide text beside a SMILES is read from it. * marks the point of attachment. ξ: configuration not given here. Octanoyl(6-Me) = CCC(C)CCCCC(=O)*; ξThr(3R) = C[C@@H](O)C(N)C(=O)O; dDab = NCC[C@@H](N)C(=O)O; Dab = NCC[C@H](N)C(=O)O
Potency is the fitted concentration of half-maximal effect.

This test is described as follows: Quantitative highthroughput screen to assess conditional lethalithy of SEM cells grown in Human Plasma-Like Medium with dialyzed fetal bovine serum (HPLM+ds) (AID 1963882). Note: nearly all actives have a fitted effect of over 35% in size. Particulars: SEM B-ALL cells in HPLM+ds, CellTiter-Glo viability, 48 h; series mostly up to 45.8 µM. In a few lines: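 Each medium arm—HPLM with 10% dialyzed FBS, or RPMI1640 with 5 mM glucose and 10% untreated or dialyzed FBS—was screened against an 11-point, 3-fold compound titration for 48 h at 37 °C, with CellTiter-Glo luminescence as endpoint.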
Regarding `Cc1ccc(S(=O)(=O)Nc2nc3ccccc3nc2Nc2ccc3nsnc3c2)cc1`, the Potency is 7.24 µM (active).

In the case of `O=C1N(c2ccccc2)c2ccccc2C1(Cc1ccncc1)Cc1ccncc1`, the Potency result is “inactive”.

For the compound `CCC(=O)N[C@H]1CC[C@H](C(=O)N(C)c2ccc(-c3nc4ccccc4o3)cc2)C1`, the Potency result is “inactive”.

As for `Cc1c(C(=O)Nc2ccc(N3C[C@@H](C)O[C@@H](C)C3)nc2)cccc1-c1ccc(OC(F)(F)F)cc1`, the Potency is 2.96 µM (active).

With `CC(C(=O)O)c1cccc(C(=O)c2ccccc2)c1` (stereo unspecified), the Potency result was “inactive”.

Turning to `O=C(O)C1CCCN(CCC=C(c2ccccc2)c2ccccc2)C1` (stereo unspecified), the Potency result was “inactive”.

For `CCC(C)CCCCC(=O)N[C@@H](CCN)C(=O)NC(C(=O)N[C@H](CCN)C(=O)N[C@@H]1CCNC(=O)C([C@@H](C)O)NC(=O)[C@@H](CCN)NC(=O)[C@@H](CCN)NC(=O)[C@@H](CC(C)C)NC(=O)[C@H](Cc2ccccc2)NC(=O)[C@H](CCN)NC1=O)[C@@H](C)O` (stereo partly drawn) ({Octanoyl(6-Me)}-[Dab][ξThr(3R)][dDab][dDab][Dab]F[dL][dDab][dDab][ξThr(3R)]; lactam 4-C), the Potency entry was “inactive”.

For the compound `Clc1ccc(C(Cn2ccnc2)OCc2c(Cl)cccc2Cl)c(Cl)c1` (stereo unspecified), the Potency result is “inactive”.

Consider `Cc1cc(CN2CCN(c3c(Br)cnc4nc(-c5ccc(N6CCN(C)CC6)cc5)[nH]c34)CC2)no1`, for which the Potency was 0.935 µM (active).

Regarding `CCn1c(-c2nonc2N)nc2cnc(Oc3cccc(NC(=O)c4ccc(OCCN5CCOCC5)cc4)c3)cc21`, the Potency is 13.2 µM (active).

With `COc1ccc2cc(-c3nc(-c4ccc(S(C)=O)cc4)[nH]c3-c3ccncc3)ccc2c1` (stereo unspecified), the Potency result is “inactive”.
